Bioassay records from PubChem BioAssay.
ssDAF-12 act – activates DAF-12 receptor from parasite S. stercoralis; HEK293 ssDAF-12/GRIP1 lit1-tk-luc reporter, luminescence; % of 3 µM dafachronic acid response; activation, % at 6.8 µM; hit rate 1% among 370,000; AID 652126;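 active = activation above the mean over all tested compounds plus 3 SD, cut at about 0.9% in these data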
DAX1 inh-1 – inhibitors of DAX1 repression of SF-1 activated StAR promoter. HEK293T StAR-luciferase reporter, SF-1/DAX-1 repression relief. inhibition, % at 6.8 µM. hit rate 1.1% among 370,000. AID 652010;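 active = inhibition above the mean over all tested compounds plus 3 SD, cut at about 3.6% in these data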;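 note: higher inhibition means more luminescence from relief of DAX-1 repression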
SMARCA2 activ – activators of SMARCA2 function. MG213 cells, MMTV-luciferase reporter, dexamethasone, overnight. activation, % at 9.1 µM. hit rate 1% among 370,000. AID 652017; in the data active = activation above about 7.8%
DAX1 inh-2 – inhibits human nuclear receptor DAX1; P51843; HEK293 Gal4-DAX1 luciferase reporter, luminescence; inhibition, % at 6.75 µM; hit rate 0.99% among 340,000;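 active = inhibition above the mean over all tested compounds plus 3 SD, cut at about 4.2% in these data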;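 note: inhibition shows as a rise in luminescence from relieved DAX1 repression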
Target sequence (P51843 207-470 limits assumed): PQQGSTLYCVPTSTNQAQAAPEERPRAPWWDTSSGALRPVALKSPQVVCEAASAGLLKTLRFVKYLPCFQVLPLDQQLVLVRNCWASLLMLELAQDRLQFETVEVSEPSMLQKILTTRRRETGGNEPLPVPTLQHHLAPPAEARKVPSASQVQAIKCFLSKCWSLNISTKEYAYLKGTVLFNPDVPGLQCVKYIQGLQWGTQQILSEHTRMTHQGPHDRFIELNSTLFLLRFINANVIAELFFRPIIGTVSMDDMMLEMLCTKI
hcDAF-12 act – activators of H. contortus DAF-12 nuclear receptor; HEK293 hcDAF-12 lit1-tk-luc reporter, luminescence; 0% DMSO, 100% Δ7-dafachronic acid; activation, % at 6.8 µM; hit rate 1.4% among 370,000;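 active = activation above the mean of all tested compounds plus 3 SD, cut at about 5.5% in these data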
hgDAF-12 ag – activates the H. glycines DAF-12 receptor ligand-binding domain. HEK293 GAL4-hgDAF12 UAS-luciferase reporter, agonist luminescence; normalized to butyrate control. activation, % at 6.8 µM. hit rate 1.8% among 370,000. AID 687014;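 active = activation above a cutoff set at the mean of all screened compounds plus 3 SD, cut at about 10% in these data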
A number is an active result; i = inactive; nt = not tested or not shown. An excerpt weighted towards active compounds, which were near 4.8% of everything screened.

SMILES | ssDAF-12 act | DAX1 inh-1 | SMARCA2 activ | DAX1 inh-2 | hcDAF-12 act | hgDAF-12 ag
COc1ccc(C2c3ccc4ccccc4c3Oc3ncn(CCCO)c(=N)c32)cc1OC (stereo not given) | i | i | i | 4.8 | i | i
O=C(CN1C(=O)NC2(CCc3ccccc32)C1=O)Nc1cccc(Cl)c1 (stereo not given) | i | i | i | i | i | i
Clc1cccc(Cc2c(-c3cccc(Cl)c3)nc3c4ccccc4ccn23)c1 | 1.1 | i | i | nt | i | i
Cc1ccc(NC(=O)c2cccc(Oc3ccc([N+](=O)[O-])cc3)c2)c(C(=O)O)c1 | i | i | i | i | i | i
CCOC(=O)N1CCN(S(=O)(=O)c2ccc(C(=O)N(CCCN(C)C)c3nc4ccc(OC)cc4s3)cc2)CC1 | i | 3.6 | i | i | i | i
c1ccc(CCn2nnnc2CN2CCCc3ccccc32)cc1 | i | i | i | i | 5.8 | i
Fc1ccc(/C=N/Nc2nn[nH]n2)cc1 | i | i | i | 7.1 | i | i
O=C(Nn1cnnc1)c1ccc(Cl)c(Cl)c1 | i | i | i | 6.2 | i | i
COc1ccccc1C(=O)Nc1nnc(SCC(=O)Nc2ccc3c(c2)oc2ccccc23)s1 | i | i | 13 | i | i | i
Cc1ccc(C(=O)N/N=C\C=C\c2ccc(Br)cc2)cn1 | 1.0 | i | i | i | 6.5 | i
COc1ccc(S(=O)(=O)N(C)C[C@H]2OCc3cn(nn3)CCCC(=O)N([C@H](C)CO)C[C@@H]2C)cc1 | i | i | i | i | i | i
CC(=O)Nc1ccc(Nc2cc(C)nc3c(-c4ccc(Cl)cc4)cnn23)cc1 | i | i | i | i | i | i
CCN(CC)S(=O)(=O)c1ccc2oc(C(=O)N3CCOCC3)c(C)c2c1 | i | i | i | i | i | i
O=C(/C=C/c1cccs1)Nc1ccc(N2CCOCC2)c(S(=O)(=O)Nc2cc(Cl)ccc2Cl)c1 | i | i | i | i | 5.7 | i
COc1ccc(C(=O)COC(=O)c2cccnc2Cl)c(OC)c1 | i | i | i | i | i | 13
O=C(COC(=O)C1CCC1)Nc1cc(S(=O)(=O)N2CCOCC2)ccc1Cl | i | i | i | i | i | i
O=C1C2C(C(=O)N1CC1CCCO1)C1C=CC2C12CC2 (stereo not given) | i | i | i | i | i | i
CC(C(=O)Nc1sc2c(c1C#N)CCCCC2)N1C(=O)c2ccccc2C1=O (stereo not given) | 1.1 | i | i | i | i | i
COc1ccc(Cl)cc1NC(=O)/C=C\C(=O)O | 0.9 | i | i | i | i | i
COc1ccc(CCNC(=O)CSc2nc3[nH]ncc3c(=O)n2-c2ccc(Cl)cc2Cl)cc1OC | i | i | i | i | i | i
O=C(Oc1c(CN2CCOCC2)cc(Cl)c2cccnc12)c1ccc(F)cc1 | i | i | i | i | i | i
CC(C)N(Cc1nc(-c2ccccc2)no1)C(=O)c1ccc(Br)o1 | i | i | i | i | i | i
Oc1ccc(Cl)cc1-c1cc(-c2ccccc2Cl)[nH]n1 | i | i | i | 5.6 | 6.1 | i
O=C(Nc1ccc2c(c1)OCCO2)c1ccccn1 | i | 4.4 | i | i | i | i
CCc1nc2ccc(C(=O)Nc3ccc(OC)c(OC)c3)cn2c1N(CCC(C)C)CCN(C)C | i | i | i | nt | i | i
SMILES | ssDAF-12 act | DAX1 inh-1 | SMARCA2 activ | DAX1 inh-2 | hcDAF-12 act | hgDAF-12 ag
O=C(Cn1cc(C(F)(F)F)ccc1=O)N/N=C/c1ccccc1O | i | i | i | i | i | i
COC(=O)c1cc(Nc2cc(C)c3c(O)cccc3n2)cc(C(=O)OC)c1 | i | i | i | i | i | i
COc1ccccc1C(O)Cc1nc2ccccc2n1C (stereo not given) | i | i | i | i | i | i
CC1(C(=O)NS(=O)(=O)c2ccccc2Cl)CCN1C(=O)C/C=C/c1ccccc1 (stereo not given) | i | i | i | nt | i | 12
O=C(Nc1ccc2c(c1)OCO2)c1cnn2cccnc12 | i | i | i | i | 5.7 | i
Cc1ccc(S(=O)(=O)NCCC(=O)NCCSc2ccc(Br)cc2)cc1 | i | i | i | i | i | i
COc1cc(C=C2C(=O)c3ccccc3C2=O)cc(OC)c1 | i | i | i | 4.7 | i | i
O=C1CS/C(=N/N=C/c2c[nH]c3ccccc23)N1 | i | i | i | nt | i | i
CC(CN1CCOCC1)OC(=O)COc1ccc(F)cc1 (stereo not given) | i | i | i | i | i | i
COc1cc2[nH]c3c(=O)n(CCN(C(C)C)C(C)C)cnc3c2cc1OC | i | i | i | i | i | i
COc1cccc(C(=O)C[n+]2ccccc2/C=N/O)c1 | 1.2 | i | i | i | i | i
